{"source": "PubChem BioAssay (Tox21)", "note": "Results filed as inconclusive are left out. Where a call stands in place of a potency, no number is given. The source made the active and inactive calls. The call rests on the fitted dose curve; in most records, active means well fitted curve in the direction sought with a large enough effect in the repeat runs; inconclusive means weak or mixed curves; inactive means no such curve, though single readings can be large; an effect the other way counts as inactive or inconclusive.", "data": [{"system": "not listed separately", "assay": "qHTS assay to identify small molecule antagonists of the estrogen receptor alpha (ER-alpha) signaling pathway using the BG1 cell line in the presence of 0.1 nM 17-beta-estradiol - cell viability counter screen (AID 1259241); further: nearly all actives have a fitted effect of over 40% in size", "settings": "VM7Luc4E2 (BG1) viability, CellTiter-Fluor protease, 22 h, 0.1 nM estradiol agonist added; series mostly up to 92.4 µM", "how_it_was_run": "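Estradiol-stimulated (0.1 nM) VM7Luc4E2 cells exposed to compounds 22 hr; viability measured by fluorescence of cleaved CellTiter-Fluor substrate after 30 min.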", "values": [{"smiles": "COC(=O)c1ccc(C=O)cc1", "Potency": "inactive"}, {"smiles": "Cc1ccc(O)c(-n2nc3ccccc3n2)c1", "Potency": "inactive"}, {"smiles": "CN(C)C=O", "Potency": "inactive"}, {"smiles": "Cc1cccc2ccccc12", "Potency": "inactive"}, {"smiles": "Cc1cnc(NC(=O)C2=C(O)c3ccccc3S(=O)(=O)N2C)s1", "Potency": "inactive"}, {"smiles": "Cc1c(N(C)C)c(=O)n(-c2ccccc2)n1C", "Potency": "inactive"}, {"smiles": "CC(=O)OC/C=C(C)/C=C/C=C(C)/C=C/C1=C(C)CCCC1(C)C", "Potency": "inactive"}, {"smiles": "C/C=C/c1ccc(O)c(OC)c1", "Potency": "inactive"}, {"smiles": "C[C@]12C=CC(=O)C=C1CC[C@@H]1[C@@H]2C(=O)C[C@@]2(C)[C@H]1CC[C@]2(O)C(=O)CO", "Potency": "inactive"}, {"smiles": "CCCCOC(=O)CCCCCCCCC(=O)OCCCC", "Potency": "inactive"}, {"smiles": "CC(C)Cc1ccc(C(C)C(=O)O)cc1", "note": "(stereo not given)", "Potency": "inactive"}, {"smiles": "COc1ccccc1NC(=O)CC(C)=O", "Potency": "inactive"}, {"smiles": "CCCCCCCCCCCCCCCCCC(=O)OCC(O)CO", "note": "(stereo not given)", "Potency": "inactive"}, {"smiles": "OC[C@@H](O)[C@@H](O)[C@H](O)[C@H](O)CO", "Potency": "inactive"}, {"smiles": "CCN1CCCC1=O", "Potency": "inactive"}, {"smiles": "C=C(C)OC(C)=O", "Potency": "inactive"}, {"smiles": "CC(=O)/C=C/C1=C(C)CCCC1(C)C", "Potency": "inactive"}, {"smiles": "C=CCOC(=O)CC(C)C", "Potency": "inactive"}, {"smiles": "C#C[C@]1(O)CC[C@H]2[C@@H]3CCC4=CC(=O)CC[C@@H]4[C@H]3CC[C@@]21CC", "Potency": "inactive"}, {"smiles": "CC(C)(C)NCC(O)c1ccc(O)c(CO)c1", "note": "(stereo not given)", "Potency": "inactive"}, {"smiles": "CC(=O)CCC(C)C", "Potency": "inactive"}, {"smiles": "C=CC(=O)NC(C)(C)CS(=O)(=O)O", "Potency": "inactive"}, {"smiles": "CCCCCCCCOc1ccc(C(=O)c2ccccc2)c(O)c1", "Potency": "inactive"}, {"smiles": "COc1ccccc1O", "Potency": "inactive"}, {"smiles": "NC(=O)N1c2ccccc2C=Cc2ccccc21", "Potency": "inactive"}, {"smiles": "COC(=O)C1CCC(C(=O)OC)CC1", "note": "(stereo not given)", "Potency": "inactive"}, {"smiles": "CN/C(=C\\[N+](=O)[O-])NCCSCc1ccc(CN(C)C)o1", "Potency": "inactive"}, {"smiles": "C[C@]12C[C@H](O)[C@H]3[C@@H](CCC4=CC(=O)CC[C@@]43C)[C@@H]1CC[C@@H]2C(=O)CO", "Potency": "inactive"}, {"smiles": "OCCCc1ccccc1", "Potency": "inactive"}, {"smiles": "COC1=CC(=O)C[C@@H](C)[C@]12Oc1c(Cl)c(OC)cc(OC)c1C2=O", "Potency": "inactive"}]}, {"system": "not listed separately", "assay": "qHTS assay to identify small molecule antagonists of the androgen receptor (AR) signaling pathway using the MDA cell line in the presence of 0.5 nM R1881 - cell viability counter screen (AID 1259242); further: nearly all actives have a fitted effect of over 45% in size", "settings": "MDA-kb2 viability, CellTiter-Fluor protease fluorescence, 16 h; series mostly up to 92.4 µM", "how_it_was_run": "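Live-cell protease activity was measured by CellTiter-Fluor fluorescence after 30 min. Before that, MDA-kb2 MMTV-luciferase cells had 16 hr at 37C without CO2, exposed to test compounds and 0.5 nM R1881 final.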", "values": [{"smiles": "COC(=O)c1ccc(C=O)cc1", "Potency": "inactive"}, {"smiles": "Cc1ccc(O)c(-n2nc3ccccc3n2)c1", "Potency": "inactive"}, {"smiles": "CN(C)C=O", "Potency": "inactive"}, {"smiles": "Cc1cccc2ccccc12", "Potency": "inactive"}, {"smiles": "Cc1cnc(NC(=O)C2=C(O)c3ccccc3S(=O)(=O)N2C)s1", "Potency": "inactive"}, {"smiles": "Cc1c(N(C)C)c(=O)n(-c2ccccc2)n1C", "Potency": "inactive"}, {"smiles": "CC(=O)OC/C=C(C)/C=C/C=C(C)/C=C/C1=C(C)CCCC1(C)C", "Potency": "inactive"}, {"smiles": "C/C=C/c1ccc(O)c(OC)c1", "Potency": "inactive"}, {"smiles": "C[C@]12C=CC(=O)C=C1CC[C@@H]1[C@@H]2C(=O)C[C@@]2(C)[C@H]1CC[C@]2(O)C(=O)CO", "Potency": "inactive"}, {"smiles": "CCCCOC(=O)CCCCCCCCC(=O)OCCCC", "Potency": "inactive"}, {"smiles": "CC(C)Cc1ccc(C(C)C(=O)O)cc1", "note": "(stereo not given)", "Potency": "inactive"}, {"smiles": "COc1ccccc1NC(=O)CC(C)=O", "Potency": "inactive"}, {"smiles": "CCCCCCCCCCCCCCCCCC(=O)OCC(O)CO", "note": "(stereo not given)", "Potency": "inactive"}, {"smiles": "OC[C@@H](O)[C@@H](O)[C@H](O)[C@H](O)CO", "Potency": "inactive"}, {"smiles": "CCN1CCCC1=O", "Potency": "inactive"}, {"smiles": "C=C(C)OC(C)=O", "Potency": "inactive"}, {"smiles": "CC(=O)/C=C/C1=C(C)CCCC1(C)C", "Potency": "inactive"}, {"smiles": "C=CCOC(=O)CC(C)C", "Potency": "inactive"}, {"smiles": "C#C[C@]1(O)CC[C@H]2[C@@H]3CCC4=CC(=O)CC[C@@H]4[C@H]3CC[C@@]21CC", "Potency": "inactive"}, {"smiles": "CC(C)(C)NCC(O)c1ccc(O)c(CO)c1", "note": "(stereo not given)", "Potency": "inactive"}, {"smiles": "CC(=O)CCC(C)C", "Potency": "inactive"}, {"smiles": "C=CC(=O)NC(C)(C)CS(=O)(=O)O", "Potency": "inactive"}, {"smiles": "CCCCCCCCOc1ccc(C(=O)c2ccccc2)c(O)c1", "Potency": "inactive"}, {"smiles": "COc1ccccc1O", "Potency": "inactive"}, {"smiles": "NC(=O)N1c2ccccc2C=Cc2ccccc21", "Potency": "inactive"}, {"smiles": "COC(=O)C1CCC(C(=O)OC)CC1", "note": "(stereo not given)", "Potency": "inactive"}, {"smiles": "CN/C(=C\\[N+](=O)[O-])NCCSCc1ccc(CN(C)C)o1", "Potency": "inactive"}, {"smiles": "C[C@]12C[C@H](O)[C@H]3[C@@H](CCC4=CC(=O)CC[C@@]43C)[C@@H]1CC[C@@H]2C(=O)CO", "Potency": "inactive"}, {"smiles": "OCCCc1ccccc1", "Potency": "inactive"}, {"smiles": "COC1=CC(=O)C[C@@H](C)[C@]12Oc1c(Cl)c(OC)cc(OC)c1C2=O", "Potency": "inactive"}]}, {"target": "Estrogen receptor (Homo sapiens) (UniProt P03372)", "sequence (P03372 whole entry, looked up)": "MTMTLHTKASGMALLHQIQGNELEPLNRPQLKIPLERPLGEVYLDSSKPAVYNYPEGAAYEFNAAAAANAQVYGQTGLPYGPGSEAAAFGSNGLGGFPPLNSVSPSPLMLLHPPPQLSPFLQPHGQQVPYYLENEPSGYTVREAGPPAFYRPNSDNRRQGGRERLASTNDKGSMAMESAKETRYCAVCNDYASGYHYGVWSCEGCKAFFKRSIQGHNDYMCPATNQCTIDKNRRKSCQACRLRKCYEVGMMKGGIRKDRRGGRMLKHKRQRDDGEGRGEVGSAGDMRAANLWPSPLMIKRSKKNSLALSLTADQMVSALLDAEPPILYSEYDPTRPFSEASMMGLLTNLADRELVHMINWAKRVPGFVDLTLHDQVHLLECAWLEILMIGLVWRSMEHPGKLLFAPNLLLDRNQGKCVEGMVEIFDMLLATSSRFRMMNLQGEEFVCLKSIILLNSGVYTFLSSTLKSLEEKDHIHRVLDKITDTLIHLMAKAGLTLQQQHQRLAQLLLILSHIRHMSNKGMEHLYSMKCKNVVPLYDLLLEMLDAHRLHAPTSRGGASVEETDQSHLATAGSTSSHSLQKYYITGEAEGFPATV", "assay": "qHTS assay to identify small molecule antagonists of the estrogen receptor alpha (ER-alpha) signaling pathway using the BG1 cell line in the presence of 0.1 nM 17-beta-estradiol (AID 1259244); further: nearly all actives have a fitted effect of over 50% in size", "settings": "VM7Luc4E2 (BG1) ERE-luciferase, antagonist mode, 0.1 nM E2, 22 h; series mostly up to 92.4 µM", "how_it_was_run": "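Luciferase luminescence (ONE-Glo, 30 min at room temperature) was read after 22 hr at 37C exposure to compounds plus 17beta-estradiol at 0.1 nM final. Cells were VM7Luc4E2 with endogenous ER-alpha and an ERE-driven luciferase, pre-cultured 5 days in hormone-depleted medium.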", "values": [{"smiles": "COC(=O)c1ccc(C=O)cc1", "Potency": "inactive"}, {"smiles": "Cc1ccc(O)c(-n2nc3ccccc3n2)c1", "Potency": "inactive"}, {"smiles": "CN(C)C=O", "Potency": "inactive"}, {"smiles": "Cc1cccc2ccccc12", "Potency": "inactive"}, {"smiles": "Cc1cnc(NC(=O)C2=C(O)c3ccccc3S(=O)(=O)N2C)s1", "Potency": "inactive"}, {"smiles": "Cc1c(N(C)C)c(=O)n(-c2ccccc2)n1C", "Potency": "inactive"}, {"smiles": "CC(=O)OC/C=C(C)/C=C/C=C(C)/C=C/C1=C(C)CCCC1(C)C", "Potency": "inactive"}, {"smiles": "C/C=C/c1ccc(O)c(OC)c1", "Potency": "inactive"}, {"smiles": "C[C@]12C=CC(=O)C=C1CC[C@@H]1[C@@H]2C(=O)C[C@@]2(C)[C@H]1CC[C@]2(O)C(=O)CO", "Potency": "inactive"}, {"smiles": "CCCCOC(=O)CCCCCCCCC(=O)OCCCC", "Potency": "inactive"}, {"smiles": "CC(C)Cc1ccc(C(C)C(=O)O)cc1", "note": "(stereo not given)", "Potency": "inactive"}, {"smiles": "COc1ccccc1NC(=O)CC(C)=O", "Potency": "inactive"}, {"smiles": "CCCCCCCCCCCCCCCCCC(=O)OCC(O)CO", "note": "(stereo not given)", "Potency": "inactive"}, {"smiles": "OC[C@@H](O)[C@@H](O)[C@H](O)[C@H](O)CO", "Potency": "inactive"}, {"smiles": "CCN1CCCC1=O", "Potency": "inactive"}, {"smiles": "C=C(C)OC(C)=O", "Potency": "inactive"}, {"smiles": "CC(=O)/C=C/C1=C(C)CCCC1(C)C", "Potency": "inactive"}, {"smiles": "C=CCOC(=O)CC(C)C", "Potency": "inactive"}, {"smiles": "C#C[C@]1(O)CC[C@H]2[C@@H]3CCC4=CC(=O)CC[C@@H]4[C@H]3CC[C@@]21CC", "Potency": "inactive"}, {"smiles": "CC(C)(C)NCC(O)c1ccc(O)c(CO)c1", "note": "(stereo not given)", "Potency": "inactive"}, {"smiles": "CC(=O)CCC(C)C", "Potency": "inactive"}, {"smiles": "C=CC(=O)NC(C)(C)CS(=O)(=O)O", "Potency": "inactive"}, {"smiles": "CCCCCCCCOc1ccc(C(=O)c2ccccc2)c(O)c1", "Potency": "inactive"}, {"smiles": "COc1ccccc1O", "Potency": "inactive"}, {"smiles": "NC(=O)N1c2ccccc2C=Cc2ccccc21", "Potency": "inactive"}, {"smiles": "COC(=O)C1CCC(C(=O)OC)CC1", "note": "(stereo not given)", "Potency": "inactive"}, {"smiles": "CN/C(=C\\[N+](=O)[O-])NCCSCc1ccc(CN(C)C)o1", "Potency": "inactive"}, {"smiles": "C[C@]12C[C@H](O)[C@H]3[C@@H](CCC4=CC(=O)CC[C@@]43C)[C@@H]1CC[C@@H]2C(=O)CO", "Potency": "inactive"}, {"smiles": "OCCCc1ccccc1", "Potency": "inactive"}, {"smiles": "COC1=CC(=O)C[C@@H](C)[C@]12Oc1c(Cl)c(OC)cc(OC)c1C2=O", "Potency": "inactive"}]}]}
